Source: PubChem BioAssay (NCATS)
Records with an inconclusive call do not appear. The source made the active and inactive calls. Unless noted, calls follow the shape of the dose curve; as a rule, active = well fitted curve in the direction sought with a large enough effect; inconclusive = small, poorly fitted or top-dose-only effect, or another doubt; inactive = no such curve, though single readings can be large; an effect the other way counts as inactive or inconclusive. Bridge positions count the residues as written; N and C are the ends. Square brackets hold non-standard residues; d marks the D form. Peptide text beside a SMILES is read from it. * marks the point of attachment. Octanoyl(6-Me) = CCC(C)CCCCC(=O)*; Dab = NCC[CH](N)C(=O)O

What was measured:
[1] = MultiTox-Fluor Cytotoxicity Assay - LYMP1-001 - Live Cells (AID 947); details: LYMP1-001 lymphoblastoid cells, live-cell protease fluorescence viability; series mostly up to 92.2 µM
[2] = qHTS assay for small molecule disruptors of the mitochondrial membrane potential - 5 hr assay (AID 651755; calls by dose curve; also: nearly all actives have a fitted effect of over 40% in size); details: JC-1-type ratio dye; series mostly up to 92.2 µM
How it was run: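 HepG2, 2,000 cells/well, overnight attach; cpd or DMSO 5 hr, 37C/5% CO2; Mito-MPS 30 min 37C; fluor 490/535 + 540/590 nm.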

[3] = qHTS assay for small molecule activators of the human pregnane X receptor (PXR) signaling pathway (AID 720659; call rule not given here); details: DPX-2 HepG2 CYP3A4-luciferase, 24 h; series mostly up to 92.3 µM
CP194 = assay: qHTS profiling for inhibitors of Plasmodium falciparum proliferation (AID 504749); also: nearly all actives have a fitted effect of over 60% in size; also: potency is read from the fitted curve at half-maximal effect; details: P. falciparum in erythrocytes, SYBR Green DNA, 72 h; series mostly up to 28.7 µM
How it was run: (§1)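 Three-day growth assay of blood-stage parasites in erythrocytes (0.3% parasitemia, 2.5% hematocrit) at 37 C, 5% CO2, quantified by SYBR Green DNA staining after overnight detergent lysis.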

CP211 = assay: as above; details: P. falciparum in erythrocytes, SYBR Green DNA, 72 h; series mostly up to 28.7 µM
How it was run: as §1

CP262 = assay: as above; details: P. falciparum in erythrocytes, SYBR Green DNA, 72 h; series mostly up to 28.7 µM
How it was run: as §1

CP269 = assay: as above; details: P. falciparum in erythrocytes, SYBR Green DNA, 72 h; series mostly up to 28.7 µM
How it was run: as §1

CP305 = assay: as above; details: P. falciparum in erythrocytes, SYBR Green DNA, 72 h; series mostly up to 28.7 µM
How it was run: as §1

CP315 = assay: as above; details: P. falciparum in erythrocytes, SYBR Green DNA, 72 h; series mostly up to 28.7 µM
How it was run: as §1

CP329 = assay: as above; details: P. falciparum in erythrocytes, SYBR Green DNA, 72 h; series mostly up to 28.7 µM
How it was run: as §1

DIV14 = assay: as above; details: P. falciparum in erythrocytes, SYBR Green DNA, 72 h; series mostly up to 28.7 µM
How it was run: as §1

DIV17 = assay: as above; details: P. falciparum in erythrocytes, SYBR Green DNA, 72 h; series mostly up to 28.7 µM
How it was run: as §1

W2 = assay: as above; details: P. falciparum in erythrocytes, SYBR Green DNA, 72 h; series mostly up to 28.7 µM
How it was run: as §1

AA1029 = assay: as above; details: P. falciparum in erythrocytes, SYBR Green DNA, 72 h; series mostly up to 28.7 µM
How it was run: as §1

ATS189 = assay: as above; details: P. falciparum in erythrocytes, SYBR Green DNA, 72 h; series mostly up to 28.7 µM
How it was run: as §1

ATS95 = assay: as above; details: P. falciparum in erythrocytes, SYBR Green DNA, 72 h; series mostly up to 28.7 µM
How it was run: as §1

CP191 = assay: as above; details: P. falciparum in erythrocytes, SYBR Green DNA, 72 h; series mostly up to 28.7 µM
How it was run: as §1

CP238 = assay: as above; details: P. falciparum in erythrocytes, SYBR Green DNA, 72 h; series mostly up to 28.7 µM
How it was run: as §1

CP286 = assay: as above; details: P. falciparum in erythrocytes, SYBR Green DNA, 72 h; series mostly up to 28.7 µM
How it was run: as §1

DFO2036 = assay: as above; details: P. falciparum in erythrocytes, SYBR Green DNA, 72 h; series mostly up to 28.7 µM
How it was run: as §1

Measured: Potency

O=C1CCc2ccccc2O1
inactive: [1] | [2] | [3]

Nc1nc(Cl)nc2c1ncn2C1CC(O)C(CO)O1 (stereo not given)
inactive: CP194 | CP211 | CP262 | CP269 | CP305 | CP315 | CP329 | DIV14 | DIV17 | W2

O=NCc1ccc([N+](=O)[O-])o1
inactive: AA1029 | ATS189 | ATS95 | CP191 | CP194 | CP211 | CP238 | CP262 | CP286 | CP305 | CP315 | CP329 | DFO2036
active: W2 6.01 µM

CC(=O)O[C@@]12CO[C@@H]1C[C@H](O)[C@@]1(C)C(=O)[C@H](O)C3=C(C)[C@@H](OC(=O)C(O)[C@@H](NC(=O)OC(C)(C)C)c4ccccc4)C[C@@](O)([C@@H](OC(=O)c4ccccc4)[C@H]21)C3(C)C (stereo not given in full)
active: AA1029 0.0447 µM | ATS189 0.0355 µM | ATS95 0.0355 µM | CP191 0.0282 µM | CP194 0.0675 µM | CP211 0.0426 µM | CP238 0.0282 µM | CP262 0.0338 µM | CP269 0.0426 µM | CP286 0.0178 µM | CP305 0.0426 µM | CP315 0.0338 µM | CP329 0.0338 µM | DFO2036 0.0224 µM | DIV14 1.2 µM | DIV17 1.35 µM | W2 0.0151 µM

CCC(C)CCCCC(=O)NC(CCN)C(=O)NC(C(=O)NC(CCN)C(=O)NC1CCNC(=O)C(C(C)O)NC(=O)C(CCN)NC(=O)C(CCN)NC(=O)C(CC(C)C)NC(=O)C(Cc2ccccc2)NC(=O)C(CCN)NC1=O)C(C)O (stereo not given) ({Octanoyl(6-Me)}-[Dab]T[Dab][Dab][Dab]FL[Dab][Dab]T; lactam 4-C; configuration not given here)
inactive: AA1029 | ATS189 | ATS95 | CP191 | CP194 | CP211 | CP238 | CP262 | CP269 | CP286 | CP305 | CP315 | CP329 | DFO2036 | DIV14 | DIV17 | W2

Cc1cc(CC(C)CC(C)(C)C)n(O)c(=O)c1 (stereo not given)
active: AA1029 3.16 µM | ATS189 3.16 µM | ATS95 3.16 µM | CP191 1.12 µM | CP194 4.26 µM | CP211 3.38 µM | CP238 2.51 µM | CP262 3.38 µM | CP269 3.38 µM | CP286 2.82 µM | CP305 2.39 µM | CP315 3.38 µM | CP329 1.9 µM | DFO2036 1.78 µM | DIV14 1.51 µM | DIV17 1.51 µM | W2 2.13 µM

O=S(=O)(O)c1ccccc1
inactive: [1] | [2] | [3]

CCN1/C(=C/C=C/C=C/c2sc3ccccc3[n+]2CC)Sc2ccccc21
active: AA1029 3.98 µM | ATS189 4.47 µM | ATS95 5.01 µM | CP191 3.55 µM | CP194 6.75 µM | CP211 6.01 µM | CP238 3.16 µM | CP269 15.1 µM | CP286 0.708 µM | CP305 10.7 µM | CP315 12 µM | CP329 6.75 µM | DFO2036 3.55 µM | DIV14 8.49 µM | DIV17 9.53 µM | W2 1.51 µM
inactive: CP262

O[C@@H]([C@H](O)[C@@H](O)CBr)[C@@H](O)CBr
inactive: [1] | [2] | [3]

CCC(=O)O[C@@H](OP(=O)(CCCCc1ccccc1)CC(=O)N1C[C@H](C2CCCCC2)C[C@H]1C(=O)O)C(C)C (stereo not given in full)
inactive: AA1029 | ATS189 | ATS95 | CP191 | CP194 | CP211 | CP238 | CP262 | CP269 | CP286 | CP305 | CP315 | CP329 | DFO2036 | DIV14 | DIV17

CC1(C)S[C@@H]2[C@H](NC(=O)COc3ccccc3)C(=O)N2[C@H]1C(=O)O
inactive: AA1029 | ATS189 | ATS95 | CP191 | CP194 | CP211 | CP238 | CP262 | CP269 | CP286 | CP305 | CP315 | CP329 | DFO2036 | DIV14 | DIV17 | W2 | [3]

CC1CCC(C(C)C)C(OC(=O)c2ccccc2O)C1 (stereo not given)
inactive: AA1029 | ATS189 | ATS95 | CP191 | CP194 | CP211 | CP238 | CP262 | CP269 | CP286 | CP305 | CP315 | CP329 | DFO2036 | DIV14 | DIV17 | W2

O=C(O)c1ccccc1C(c1ccc(O)cc1)c1ccc(O)cc1
inactive: [1]

c1ccc2scnc2c1
inactive: [2] | [3]

Cc1c(N=C=O)cccc1N=C=O
inactive: [1] | [2] | [3]

Cc1ccccc1C
inactive: [1] | [2] | [3]

Nc1ccc(S(=O)(=O)O)cc1
inactive: [1] | [2]

COC(=O)CCCCC(=O)OC
inactive: [1] | [2] | [3]

CO[C@@H]1[C@@H](OC2OC(C)C(OC3CC(C)(O)C(OC(=O)CC(C)C)C(C)O3)C(N(C)C)C2O)[C@@H](CC=O)C[C@@H](C)C(=O)/C=C\C2O[C@H]2C[C@@H](C)OC(=O)C[C@H]1OC(C)=O (stereo not given in full)
active: AA1029 5.01 µM | ATS189 11.2 µM | ATS95 11.2 µM | CP191 11.2 µM | CP238 10 µM | CP269 4.78 µM | CP286 4.47 µM | DFO2036 10 µM | DIV14 12 µM | DIV17 10.7 µM | W2 1.69 µM

O=C(O)c1ccc(O)cc1O
inactive: [1] | [2] | [3]
